Laboratory results from PubChem BioAssay (NCI).
The panel holds about 83,000 compounds, 20% with a hit somewhere; the sample as a whole holds those more often.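 A percent growth of 40 corresponds to 60% growth inhibition; 0 means no net growth; -100 means all cells died. Active threshold: below 10.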 Unmarked numbers belong to inactive results. The source made the active and inactive calls.

tested on: LOX IMVI melanoma; assay: NCI-60 one-dose screen, 48 h (100 = growth as untreated, 0 = no growth, -100 = all killed); conditions: 10 µM unless noted

| Compound | growth |
| --- | --- |
| Cc1ccc(C)n1-c1ccccc1-n1c(C)ccc1C | 90.9% |
| COc1ccc(/C=C/C(=O)c2ccc(Nc3ccnc4cc(Cl)ccc34)cc2)cc1 | 89.8% |
| CCN(CC)c1ccc(\C=N/N=C(N)/C(N)=N\N=C/c2ccc(N(CC)CC)cc2)cc1 | 101% |
| O=[N+]([O-])c1cccc(-c2nc3cc4nc5ccccc5[nH]c4cc3n2)c1 | 99.8% |
| COc1ccc(/C=C(\C#N)n2nnc3cc(Cl)ccc32)cc1 | -45.7% (active) |

tested on: SK-MEL-28 melanoma; assay: as above; conditions: 10 µM unless noted

| Compound | growth |
| --- | --- |
| CSc1nnc(-c2cc3c([nH]c4ccccc43)c(-c3cccc(O)c3)n2)n1-c1ccccc1 | 36.2% |
| Nc1cc(C(=O)NC[C@H]2CN(c3ccc(N4CCC(C(=O)O)CC4)cc3)C(=O)O2)ccc1Cl | 109% |
| CC(C)(Sc1cc(C(C)(C)C)c(OC(=O)CCCC(=O)O)c(C(C)(C)C)c1)Sc1cc(C(C)(C)C)c(OC(=O)CCCC(=O)O)c(C(C)(C)C)c1 | 24.9% |
| C=CCn1c(SCC(=O)Nc2ccc(C(=O)/C=C/c3ccc(Cl)cc3)cc2)nnc1-c1ccc(Br)cc1 | 105% |
| CCOC(=O)c1nn(-c2ccc(S(N)(=O)=O)cc2)c2nc(C)cc(=O)n12 | 119% |
| CN(C)CCNC(=O)c1cc2c3cc(Cl)ccc3[nH]c2c2ncccc12 | -59.3% (active) |
| COc1ccccc1NC(=O)N=Nc1c(O)[nH]c2ccccc12 | 104% |
| CC(=O)N1N=C(c2ccc(C(F)(F)F)c(F)c2)CC1c1[nH]c(C)c(C(=O)NCC(F)(F)F)c1C (stereo not given) | 69.8% |
| O=C(/C=C(/C=C/c1ccc2[nH]ccc2c1)OB(F)F)/C=C/c1ccc2[nH]ccc2c1 | 22% |
| CCOC(=O)c1cc2c(n1Cc1cc(OC)c(OC)c(OC)c1)-c1nc(N)sc1CCC2 | 69.4% |
| N#Cc1ccc(O)c(C2=NCC(c3ccccc3)O2)c1 (stereo not given) | 86.4% |
| CC(=O)c1c(C)nc(SCC(=O)Nc2cccc(O)c2)n1-c1ccc(Cl)cc1 | 106% |
| O=C(Nc1cccc2ccccc12)NC1CC1 | 105% |
| CCOC(=O)c1c2c(n3cccc(F)c13)C(=O)c1ncccc1C2=O | 37.4% |
| O=c1c2ccccc2n2cnc3ccc(Cl)c1c32 | 92.2% |
| CC(C)c1ccc(-n2c(=S)[nH]c3sc4cc(O)ccc4c3c2=O)cc1 | 103% |
| N#Cc1c(-c2ccccc2)cc(-c2ccccc2)n(CCCC(=O)Nc2ccccc2N)c1=O | 65.9% |
| COc1cc2c(cc1OCCCN1CCN(CCCOc3cc4c(cc3OC)C(=O)N3CCC[C@H]3C=N4)CC1)C=CC(C)(C)O2 | -100% (active) |
| CCC(C(=O)[C@@H](C)[C@@H](O)[C@H](C)[C@@H]1O[C@@H]([C@@H](CC)C(=O)ONC(=O)c2ccccc2)CC[C@@H]1C)[C@H]1O[C@]2(C=CC(=O)[C@]3(CC[C@@](C)([C@H]4CC[C@](O)(CC)[C@H](C)O4)O3)O2)[C@H](C)C[C@@H]1C (stereo not given in full) | 20.6% |
| CN1C(=O)/C(=C\c2nc([P+](c3ccccc3)(c3ccccc3)c3ccccc3)c(N3CCOCC3)o2)SC1=S | 11% |
| COc1ccc(/C=C/C(=O)c2cccc(OCCCCOc3cccc(C(=O)/C=C/c4ccc(OC)c(OC)c4)c3)c2)cc1OC | 86% |
| O=S(=O)(Nc1cc(Cl)ccc1Cl)c1ccc(-c2cnc(C3CC3)o2)cc1 | 63.2% |
| C=C1C(=O)O[C@H]2[C@H]1CC/C(COC(=O)c1cc3ccccc3s1)=C\CC[C@@]1(C)O[C@@H]21 | -70.7% (active) |
| N=C(N)c1ccc(-c2ccc(-c3ccccc3)o2)cc1 | -61.1% (active) |
| c1cnc2c(-c3nc4ccc5[nH]ncc5c4c4c3CCCC4)c[nH]c2c1 | 88.8% |
| Cc1nc2sc(C(=O)Nc3cccc(Br)c3)c(N)c2cc1C(O)c1ccccc1 (stereo not given) | 61.9% |
| Cn1ccnc1C(=O)/C=C/c1ccc(CC(=O)Nc2cc(C(F)(F)F)cc(C(F)(F)F)c2)cc1 | 91.2% |
| C=C1C(=O)O[C@H]2[C@H]1CC/C(Cn1cc(-c3ccccc3)nn1)=C\CC[C@@]1(C)O[C@@H]21 | -26.9% (active) |
| Oc1c(I)cc(I)cc1CNCc1ccccn1 | 48.6% |
| CCOC(=O)c1cc2c(n1C)-c1nc(NC(C)=O)sc1CCC2 | 107% |
